Source: PubChem BioAssay AID1159580 (chemical genetic matrix, 2015)
Among all 5,500 compounds or so, about 2,000 (36%) were called active. Roughly 18% stayed inconclusive and do not appear here. Some of the results follow. Unmarked numbers belong to inactive results. No stated cut-off is given here; in the data, active means normalized growth mostly below about 0.91 (no sharp cut-off); inconclusive means no clear call, values can overlap the other calls; inactive means mostly above about 0.92.

Test: chemical genetic growth profiling, strain panel (AID 1159580);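 further: tested at 20 µM; growth read once vehicle control cultures reached saturation at 30 °C; 1 = growth at the plate median or of vehicle wells; lower values mean less growth of the strain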
Conditions: growth OD
[1] = S. cerevisiae deletion strains, locus YAL013W, strain DEP1, active compounds read low
[2] = S. cerevisiae deletion strains, locus YBR229C, strain ROT2, active compounds read low
[3] = S. cerevisiae deletion strains, locus YDL101C, strain DUN1, active compounds read low
[4] = S. cerevisiae deletion strains, locus YDL134C, strain PPH21, active compounds read low
[5] = S. cerevisiae deletion strains, locus YDR150W, strain NUM1, active compounds read low
[6] = S. cerevisiae deletion strains, locus YEL061C, strain CIN8, active compounds read low
[7] = S. cerevisiae deletion strains, locus YGR078C, strain PAC10, active compounds read low
[8] = S. cerevisiae deletion strains, locus YHR030C, strain SLT2, active compounds read low
[9] = S. cerevisiae deletion strains, locus YHR087W, strain rtc3, active compounds read low
[10] = S. cerevisiae deletion strains, locus YJL187C, strain SWE1, active compounds read low
[11] = S. cerevisiae deletion strains, locus YJR043C, strain POL32, active compounds read low
[12] = S. cerevisiae deletion strains, locus YJR075W, strain HOC1, active compounds read low
[13] = S. cerevisiae deletion strains, locus YLR039C, strain RIC1, active compounds read low
[14] = S. cerevisiae deletion strains, locus YLR058C, strain SHM2 (second series), active compounds read low
[15] = S. cerevisiae deletion strains, locus YLR085C, strain ARP6, active compounds read low
[16] = S. cerevisiae deletion strains, locus YLR262C, strain YPT6, active compounds read low
[17] = S. cerevisiae deletion strains, locus YML094W, strain GIM5, active compounds read low
[18] = S. cerevisiae deletion strains, locus YMR219W, strain ESC1, active compounds read low
[19] = S. cerevisiae deletion strains, locus YMR263W, strain SAP30, active compounds read low
[20] = S. cerevisiae deletion strains, locus YNL153C, strain GIM3, active compounds read low
[21] = S. cerevisiae deletion strains, locus YNL298W, strain CLA4 (second series), active compounds read low
[22] = S. cerevisiae deletion strains, locus YNL322C, strain KRE1, active compounds read low
[23] = S. cerevisiae deletion strains, locus YNR030W, strain Alg12, active compounds read low
[24] = S. cerevisiae deletion strains, locus YPL055C, strain LGE1, active compounds read low
[25] = S. cerevisiae deletion strains, locus YPL241C, strain CIN2, active compounds read low
[26] = S. cerevisiae deletion strains, locus YPR135W, strain CTF4, active compounds read low
[27] = S. cerevisiae strains, strain wild type, active compounds read low
[28] = S. cerevisiae deletion strains, locus YCL061C, strain MRC1, active compounds read low
[29] = S. cerevisiae deletion strains, locus YGR229C, strain SMI1, active compounds read low
[30] = S. cerevisiae deletion strains, locus YKL190W, strain CNB1, active compounds read low
[31] = S. cerevisiae deletion strains, locus YOL006C, strain TOP1, active compounds read low
[32] = S. cerevisiae deletion strains, locus YMR307W, strain GAS1, active compounds read low

CC(C)(C)c1nc(N)sc1Br
normalized growth [1]: 1
normalized growth [2]: 0.998
normalized growth [3]: 1.04
normalized growth [4]: 0.986
normalized growth [5]: 0.993
normalized growth [6]: 1.02
normalized growth [7]: 1
normalized growth [8]: 0.98
normalized growth [9]: 1.01
normalized growth [10]: 1
normalized growth [11]: 1.01
normalized growth [12]: 1.01
normalized growth [13]: 0.932
normalized growth [14]: 1
normalized growth [15]: 0.985
normalized growth [16]: 0.951
normalized growth [17]: 0.965
normalized growth [18]: 1.01
normalized growth [19]: 0.993
normalized growth [20]: 1.02
normalized growth [21]: 0.981
normalized growth [22]: 1.01
normalized growth [23]: 1
normalized growth [24]: 0.984
normalized growth [25]: 0.995
normalized growth [26]: 0.868
normalized growth [27]: 1

CN1c2ccccc2C(=O)NC1c1cc(Br)cs1 (centres undefined)
normalized growth [1]: 1.02
normalized growth [2]: 0.996
normalized growth [28]: 1.02
normalized growth [3]: 0.996
normalized growth [4]: 1.01
normalized growth [5]: 0.996
normalized growth [6]: 0.997
normalized growth [7]: 1
normalized growth [29]: 0.998
normalized growth [8]: 0.99
normalized growth [9]: 1.01
normalized growth [11]: 1.02
normalized growth [12]: 0.993
normalized growth [30]: 1.01
normalized growth [13]: 1.07
normalized growth [14]: 1.01
normalized growth [15]: 1.06
normalized growth [16]: 1.06
normalized growth [17]: 1.01
normalized growth [18]: 1.01
normalized growth [19]: 1.01
normalized growth [20]: 1
normalized growth [21]: 1.04
normalized growth [22]: 0.996
normalized growth [23]: 1.03
normalized growth [31]: 1.06
normalized growth [24]: 1.01
normalized growth [25]: 0.996
normalized growth [26]: 0.969
normalized growth [27]: 1.03

N=C(N)SCCc1cccc(CCSC(=N)N)c1
normalized growth [1]: 0.957
normalized growth (S. cerevisiae deletion strains, locus YAL040C, strain CLN3, active compounds read low): 1.05
normalized growth (S. cerevisiae deletion strains, locus YCL061C, strain MRC1 (second series), active compounds read low): 0.984
normalized growth (S. cerevisiae deletion strains, locus YDR363W, strain ESC2, active compounds read low): 0.997
normalized growth (S. cerevisiae deletion strains, locus YER002W, strain NOP16, active compounds read low): 1.02
normalized growth [7]: 0.992
normalized growth [32]: 1.01
normalized growth [20]: 1.16
normalized growth (S. cerevisiae deletion strains, locus YNL175C, strain NOP13, active compounds read low): 1.02
normalized growth (S. cerevisiae deletion strains, locus YNL197C, strain WHI3, active compounds read low): 0.981
normalized growth (S. cerevisiae deletion strains, locus YNL224C, strain SQS1, active compounds read low): 1.05
normalized growth [22]: 0.975
normalized growth (S. cerevisiae deletion strains, locus YOR083W, strain WHI5 (second series), active compounds read low): 0.963

Cc1ccc(CSC(=N)N)cc1
normalized growth [1]: 1.01
normalized growth [2]: 0.994
normalized growth [28]: 1.01
normalized growth [3]: 0.994
normalized growth [4]: 1
normalized growth [5]: 0.998
normalized growth [6]: 0.976
normalized growth [7]: 1.02
normalized growth [8]: 0.995
normalized growth [9]: 0.988
normalized growth [11]: 1
normalized growth [12]: 0.973
normalized growth [30]: 1.01
normalized growth [13]: 1.01
normalized growth [14]: 1.01
normalized growth [15]: 1.01
normalized growth [16]: 1
normalized growth [17]: 0.977
normalized growth [18]: 1
normalized growth [19]: 1.01
normalized growth [20]: 0.999
normalized growth [21]: 1
normalized growth [22]: 0.995
normalized growth [23]: 0.0939 (active)
normalized growth [31]: 1.03
normalized growth [24]: 1.01
normalized growth [25]: 0.149 (active)
normalized growth [26]: 1.01
normalized growth [27]: 1.01

Cc1ccc(CS/C(N)=N\N)cc1
normalized growth [1]: 0.993
normalized growth [2]: 0.996
normalized growth [28]: 0.98
normalized growth [3]: 0.97
normalized growth [5]: 0.95
normalized growth [6]: 1
normalized growth [7]: 1
normalized growth [29]: 0.978
normalized growth [8]: 0.836
normalized growth [9]: 0.983
normalized growth [10]: 0.995
normalized growth [11]: 0.978
normalized growth [12]: 1.02
normalized growth [30]: 0.982
normalized growth [13]: 0.846
normalized growth [14]: 0.99
normalized growth [15]: 0.952
normalized growth [16]: 0.889
normalized growth [17]: 1.01
normalized growth [18]: 0.989
normalized growth [19]: 0.976
normalized growth [32]: 1.05
normalized growth [20]: 0.979
normalized growth [21]: 0.963
normalized growth [22]: 0.999
normalized growth [23]: 0.976
normalized growth [31]: 0.854
normalized growth [24]: 0.967
normalized growth [25]: 0.969
normalized growth [26]: 0.907

CC1(C)CCC(C(C)(C)O)CC1
normalized growth [1]: 0.988
normalized growth [2]: 1.01
normalized growth [28]: 0.999
normalized growth [3]: 1
normalized growth [5]: 0.985
normalized growth [6]: 1.03
normalized growth [7]: 1.02
normalized growth [29]: 0.991
normalized growth [8]: 1.02
normalized growth [9]: 1.02
normalized growth [10]: 0.838 (active)
normalized growth [11]: 0.988
normalized growth [12]: 1
normalized growth [30]: 0.992
normalized growth [13]: 0.978
normalized growth [14]: 0.995
normalized growth [15]: 1.04
normalized growth [16]: 0.939
normalized growth [17]: 1.04
normalized growth [18]: 0.998
normalized growth [19]: 1.01
normalized growth (S. cerevisiae deletion strains, locus YNL128W, strain TEP1, active compounds read low): 0.99
normalized growth [20]: 1.01
normalized growth [21]: 0.994
normalized growth [22]: 0.994
normalized growth [23]: 1.01
normalized growth [31]: 0.984
normalized growth [24]: 1.01
normalized growth [25]: 1.04
normalized growth [26]: 0.989
